Several values for one entry are separate records, joined by “and”; a condition that tells them apart may be missing. Equal values may be shown once. This is part of a sample that, as a whole, favours compounds with a hit. Of some 83,000 tested, about 20% had one in any assay.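 The endpoint reported here, percent growth, reads 100 for growth as untreated, 0 for no net growth and -100 for all cells dead.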 Activity calls are given as the source filed them. How the source made its calls: active means growth percent below 10; inactive means the rest.

The values below come from PubChem BioAssay (NCI).

This test has as its system HL-60(TB) leukemia. Kind of test: NCI-60 one-dose screen, 48 h (100 = growth as untreated, 0 = no growth, -100 = all killed). Particulars: 10 µM unless noted.
Turning to `C=C(C)[C@@H]1CC[C@]2(C(N)=O)CC[C@]3(C)[C@H](CC[C@@H]4[C@@]5(C)C/C(=C/c6cccnc6)C(=O)C(C)(C)[C@@H]5CC[C@]43C)[C@@H]12`, the growth was 3.16% [100 µM] (active).
As for `O=C(Nc1ccc(Br)cc1)c1cc(Br)ccc1O`, the figure is -18.4% (active) and -60% (active).
`COc1ccc(/C=C/C(=O)c2cc(OC)c(OC)c(OC)c2)cc1OCc1cn(Cc2ccc(F)cc2)nn1`: the growth was 69.4% (inactive).
On to `COC(=O)/C(CCC=C(C)C)=C1\[C@@H](OC(C)=O)C[C@@]2(C)[C@H]1C[C@@H](O)[C@H]1[C@@]3(C)CC[C@H](NC(=O)c4cnccn4)[C@@H](C)[C@@H]3CC[C@@]12C`, for which the growth was 99.5% (inactive).
Regarding `CCN(CC)CCCC(C)Nc1cnc(C(=O)Nc2cc(F)cc3cccnc23)cn1` (stereo not given), the growth was 85.5% (inactive) and 5.69% (active).
As for `COc1ccc(-c2nn(Cc3ccccc3)c3c2-c2oncc2CC3)cc1OC`, the figure is 87.7% (inactive); as for `Cc1cc(O)c(C(C)C)cc1S(=O)(=O)O` (tested in a mixture with another compound), 84.2% (inactive) and -0.846% (active) and 104% (inactive).
In the case of `COC(=O)c1nc(N)nc(C(=O)OC)c1C(=O)c1ccc(OC)cc1` it was 115% (inactive) and 65.7% (inactive).
As for `CCC(=O)OC1=C(C)SC2=NC(c3ccc(Cl)c(Cl)c3)=CC(c3cc(OC)c(OC)c(OC)c3)N21` (stereo not given), the figure is 97.8% (inactive).
With `COc1cc2nc(N3CCN(C(=O)C4COc5ccccc5O4)CC3)nc(N)c2cc1OC` (stereo not given), the growth is 104% (inactive) and 103% (inactive) and 99.9% (inactive).
